# Some of the results follow. The hit rate among all sequences tested is not known here.
# Target: furin, P09958
# Test: furin cleavage Z-score vs untreated control; higher = more cleavage, active = 3.5 or more, inactive = 1 or less, 8 variable residues between constant flanks
# In short: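 Peptides 8 residues long, fused to a cDNA oligonucleotide, were fixed to magnetic beads by the N-terminus and exposed to purified furin. The 0.01 ml reactions contained 50 mM HEPES pH 7.5 with CaCl2 and NaCl at 1:10 enzyme:substrate and ran 7.5, 15 or 30 min. For the cleavage Z-score, log counts of sequenced released DNA were compared with furin-free reactions, lowess-adjusted and scaled by median absolute deviation.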
# Chain of furin, P09958 (P09958 whole entry): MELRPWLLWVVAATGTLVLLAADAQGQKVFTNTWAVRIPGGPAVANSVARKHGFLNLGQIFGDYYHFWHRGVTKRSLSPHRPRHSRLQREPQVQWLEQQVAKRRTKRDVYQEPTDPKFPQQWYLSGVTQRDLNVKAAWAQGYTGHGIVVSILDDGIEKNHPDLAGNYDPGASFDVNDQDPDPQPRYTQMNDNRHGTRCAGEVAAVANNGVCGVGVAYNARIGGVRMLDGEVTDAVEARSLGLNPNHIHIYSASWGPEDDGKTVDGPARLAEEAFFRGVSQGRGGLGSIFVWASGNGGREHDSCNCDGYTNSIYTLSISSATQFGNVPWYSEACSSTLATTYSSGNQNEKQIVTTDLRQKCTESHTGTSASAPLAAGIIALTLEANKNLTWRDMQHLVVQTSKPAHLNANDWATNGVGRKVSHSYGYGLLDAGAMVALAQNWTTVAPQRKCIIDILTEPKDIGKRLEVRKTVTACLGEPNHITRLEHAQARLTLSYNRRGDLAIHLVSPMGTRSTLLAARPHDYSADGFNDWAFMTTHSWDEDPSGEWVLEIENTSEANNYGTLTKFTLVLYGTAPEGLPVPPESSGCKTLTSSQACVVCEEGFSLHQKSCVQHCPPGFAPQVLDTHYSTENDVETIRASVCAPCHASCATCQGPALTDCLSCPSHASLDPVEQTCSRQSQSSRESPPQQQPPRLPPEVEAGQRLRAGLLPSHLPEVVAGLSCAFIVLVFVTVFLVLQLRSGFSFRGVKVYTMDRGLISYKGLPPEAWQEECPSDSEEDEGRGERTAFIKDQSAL
Sequence,furin cleavage Z-score (7.5 min),furin cleavage Z-score (15 min),furin cleavage Z-score (30 min)
CALHKRQVGDAGNASASA [FS-1675],-0.324 (inactive),-0.439 (inactive),0.074 (inactive)
CALRTREKRGAGNASASA [FS-549],7.16 (active),7.31 (active),5.83 (active)
CAKVKRSQGDAGNASASA [FS-1985],3.98 (active),3.48,3.75 (active)
CALRNRLFRGAGNASASA [FS-359],0.887 (inactive),1.52,-0.676 (inactive)
CARQPRSNGDAGNASASA [FS-2292],0.463 (inactive),-0.49 (inactive),1.56
CAGFDRKKRGAGNASASA [FS-238],9.36 (active),9.95 (active),8.88 (active)
CAQRNLKKRGAGNASASA [FS-914],10.1 (active),13.1 (active),11.1 (active)
CATTPHSGSWAGNASASA [HC49],-0.934 (inactive),-0.777 (inactive),-0.65 (inactive)
CAEDRDRSELAGNASASA [HC488],0.995 (inactive),1.63,0.694 (inactive)
CARTPCSAHLAGNASASA [HC2473],0.852 (inactive),-0.775 (inactive),2.15
CAITPCSAHLAGNASASA [HC2464],-1.38 (inactive),0.00684 (inactive),-0.357 (inactive)
CATCPCSGSWAGNASASA [HC1860],-0.794 (inactive),-0.696 (inactive),-0.69 (inactive)
CAMTPCSGSWAGNASASA [HC1826],-0.934 (inactive),-2.45 (inactive),-0.784 (inactive)
CAAPHREKRGAGNASASA [FS-398],10.8 (active),11.4 (active),9.9 (active)
CAARGRYSRGAGNASASA [FS-1622],1.05,0.971 (inactive),1.84
CATFAVEKRGAGNASASA [FS-1289],1.19,0.186 (inactive),0.573 (inactive)
CAEVVWSTWVAGNASASA [HC127],0.227 (inactive),0.0628 (inactive),-0.337 (inactive)
CARYRRCVGWAGNASASA [FS-2389],3.27,2.12,5.02 (active)
CAKQRRIVGIAGNASASA [FS-2869],0.0283 (inactive),-0.751 (inactive),0.888 (inactive)
CARYRRLTGDAGNASASA [FS-1843],-1.17 (inactive),-0.169 (inactive),1.01
CARYCRGVSAAGNASASA [FS-1941],-0.864 (inactive),-0.376 (inactive),-0.444 (inactive)

# From the supplement of paper PMC3545927
